HT1080 IDH1KD tx – HT-1080 IDH1 knockdown cell toxicity (counter line); HT-1080 IDH1 knockdown viability, ATP luminescence, 48 h; Potency, µM (series often up to 46.1 µM), most hits filed as cytotoxic; hit rate 2% among 360,000; AID 686971
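HT-1080-IDH1KD cells (IDH1 knocked down), 750/well in RPMI with 5% FBS, treated with compound 48 h at 37 degrees C. Viability by CellTiter-Glo luminescence, normalised to DMSO and no-cell wells; concentration-response curves classed.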
HT1080-NT tox – kills 2HG-producing HT-1080-NT fibrosarcoma cells | Potency, µM (highest dose often 46.1 µM), usual class: cytotoxic | AID 686970 | hit rate 1.6% among 360,000 | HT-1080-NT fibrosarcoma viability, CellTiter-Glo ATP luminescence, 48 h;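 further: NT is the 2HG producing partner of a matched IDH1 knockdown line; nearly all actives have a fitted effect of over 55% in size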
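Read-out is CellTiter-Glo luminescence after 10 minutes at room temperature, following 48 hours' compound treatment of HT-1080-NT cells (750 cells/well, RPMI, 5% FBS, 37 degrees C).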
TDP1 cell CPT – growth inhibition of DT40 Tdp1-/-;hTDP1 cells with camptothecin (screen for TDP1 inhibitors); chicken DT40 Tdp1-/-;hTDP1 cells + 20 nM CPT, ATP luminescence, 48 h; Potency, µM (doses to about 46.2 µM), usual class: inhibitors; hit rate 12% among 420,000; further: nearly all actives have a fitted effect of over 55% in size
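Chicken DT40 Tdp1-/- cells stably complemented with human TDP1 were seeded at 400 cells/well in medium containing 20 nM camptothecin, exposed to pin-transferred compounds, and grown at 37 °C for at least 48 hr. Viability was read as ATP luminescence.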
HepG2 viability – HepG2 cytotoxicity, counter-screen for TGF-b inhibitors | HepG2 CAGA-GFP viability, ATP luminescence, 18 h | Potency, µM (titrated, usually from 46.1 µM), most hits filed as cytotoxic | hit rate 0.76% among 410,000
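CellTiter-Glo luminescence gave cytotoxicity after 18 hours at 37 degrees C. The cells were HepG2 CAGA-GFP in 1% FBS DMEM, stimulated with 500 pg/mL TGF-beta after compound addition. %Activity was normalised to no-cell wells (complete cell-killing) and DMSO (no toxicity), and curves were fitted and classified.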
TDP1 cell noCPT – qHTS for Inhibitors of human tyrosyl-DNA phosphodiesterase 1 (TDP1): qHTS in cells in absence of CPT; DT40 Tdp1-/- hTDP1 cells, no CPT, ATP luminescence, 48 h; Potency, µM (series often up to 46.2 µM), hits mostly inhibitors; hit rate 15% among 420,000; further: nearly all actives have a fitted effect of over 55% in size
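Chicken DT40 Tdp1-/- cells stably complemented with human TDP1 were seeded at 400 cells/well with DMSO in place of 20 nM camptothecin. After compound pinning, cells grew at least 48 hr at 37 °C; viability read by CellTiter-Glo luminescence.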
TGFb SMAD3 inh – TGF-b pathway inhibition | HepG2 CAGA-GFP TGF-b/SMAD3 reporter, GFP fluorescence, 18 h; TGF-beta stimulated, 500 pg/mL final | Potency, µM (top dose mostly 46.1 µM), most hits filed as inhibitors | hit rate 1.2% among 410,000 | AID 588855; further: nearly all actives have a fitted effect of over 65% in size
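Inhibition of TGF-beta-driven CAGA-GFP reporter expression in HEPG2 cells is measured by cellular GFP fluorescence after 18 h stimulation with 500 pg/mL recombinant TGF-beta in 1% FBS medium at 37 degrees C.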
Large screens that a line does not name were inactive. Most compounds without a hit are left out; they make up all but 17% or so of the library. The call rests on the fitted dose curve; in most records, active means well fitted curve in the direction sought with a large enough effect; inconclusive means small, poorly fitted or top-dose-only effect, or another doubt; inactive means no such curve, though single readings can be large; an effect the other way counts as inactive or inconclusive.

CN(CC1COc2ccccc2O1)C(=O)c1ccc(Cl)c(S(=O)(=O)N2CCCCCC2)c1 (centres undefined)	TDP1 cell CPT 16.4µM, TDP1 cell noCPT inconclusive, TGFb SMAD3 inh inconclusive
COc1ccc(C)cc1NS(=O)(=O)c1ccc2c(c1)CCN2C(C)=O	TDP1 cell CPT inconclusive
O=C(CBr)c1ccc(Oc2ccc(C(=O)C[n+]3cccc(Br)c3)cc2)cc1	TDP1 cell CPT inconclusive, TDP1 cell noCPT 16µM (no result: HT1080 IDH1KD tx, HT1080-NT tox)
COc1cc(-c2nn3c(C4CCCCC4)nnc3s2)cc(OC)c1OC	TDP1 cell CPT inconclusive, TDP1 cell noCPT 21µM
Cn1cc(S(=O)(=O)N2CCN(c3cccc(Cl)c3)CC2)c(=O)n(C)c1=O	none
c1ccc(-c2csc3ncnc(N4CCOCC4)c23)cc1	TDP1 cell noCPT inconclusive
COc1ccc(C2c3c(ncn(CCN4CCOCC4)c3=N)Oc3ccc4ccccc4c32)cc1 (centres undefined)	TDP1 cell CPT inconclusive, TDP1 cell noCPT 18µM
CN(C)CCNC(=O)C(c1ccccc1)c1ccccc1	none
CCN(CC)CCNCC(O)(c1ccc(Cl)cc1)c1ccc(Cl)cc1	HT1080 IDH1KD tx 21µM, HT1080-NT tox 21µM, TDP1 cell CPT inconclusive, TDP1 cell noCPT 16µM, TGFb SMAD3 inh inconclusive
CC(=O)C1=CCC(c2ccccc2)N(Cc2ccccc2)C1 (centres undefined)	HT1080 IDH1KD tx inconclusive, HT1080-NT tox inconclusive, TDP1 cell CPT inconclusive, TDP1 cell noCPT 14.6µM (no result: HepG2 viability, TGFb SMAD3 inh)
O=S(=O)(c1ccc(-c2ccccc2)cc1)N1CCCCC1	TDP1 cell CPT inconclusive
COc1ccc(N2Cc3cccc(C(=O)Nc4ccc(C)c(C)c4)c3C2=O)cc1	none (no result: HT1080 IDH1KD tx, HT1080-NT tox)
CCOC(=O)C1=C(CSc2nc(C)cc(C)c2C#N)OC(N)=C(C#N)C1c1ccccc1 (centres undefined)	TDP1 cell CPT inconclusive, TDP1 cell noCPT 23µM
Cc1ccc(Cl)cc1NC(=O)CSc1nc2ccccc2c2nc(-c3ccccc3)nn12	none (no result: HT1080 IDH1KD tx, HT1080-NT tox)
Cc1ccc2nc(-c3cccc(NC(=O)c4ccco4)c3)[nH]c2c1	HT1080 IDH1KD tx inconclusive, HT1080-NT tox inconclusive, TDP1 cell CPT inconclusive
C=CCn1c(SCc2ccc(F)cc2)nc2c1c(=O)[nH]c(=O)n2C	TDP1 cell CPT inconclusive, TDP1 cell noCPT inconclusive, TGFb SMAD3 inh inconclusive
C#CCOCCOCCOCCNc1nc(N2CCN(C(=O)[C@H]([C@@H](C)CC)n3cc([C@@H](N)CC(C)C)nn3)CC2)nc(N2CCN(C(=O)[C@H]([C@@H](C)CC)n3cc([C@@H](N)CC(C)C)nn3)CC2)n1	TDP1 cell CPT 15µM, TDP1 cell noCPT inconclusive
CCO[C@H]1OC(C(=O)N2CCCCCCC2)=C[C@@H](C2CCCCC2)[C@@H]1CCCO	TDP1 cell CPT 26µM, TDP1 cell noCPT 13µM, TGFb SMAD3 inh inconclusive
COc1ccc2[nH]cc(CCNC(=O)Cn3cc(C)c(=O)[nH]c3=O)c2c1	none
COC(=O)c1sccc1S(=O)(=O)N(CC(=O)Nc1c(C)cccc1C)c1ccc(C)c(C)c1	TDP1 cell CPT 16µM (no result: HT1080 IDH1KD tx, HT1080-NT tox)
Cc1ccc2nc(N(CCCN(C)C)C(=O)c3sc4ccccc4c3Cl)sc2c1	HT1080-NT tox inconclusive, TDP1 cell CPT 16.4µM, TDP1 cell noCPT 25.9µM, TGFb SMAD3 inh inconclusive
CCCCn1c(N)c(N(CCOC)C(=O)COC(=O)CSc2cc(C)c3ccccc3n2)c(=O)[nH]c1=O	none
CN(C)S(=O)(=O)c1ccc(S(=O)(=O)N2CCCC(C(=O)NC3CCCC3)C2)cc1 (centres undefined)	TDP1 cell CPT inconclusive, TDP1 cell noCPT 2.9µM
COc1ccc(Cl)cc1C1=CC(=O)C[C@H](c2ccc(F)cc2)C1	TDP1 cell CPT inconclusive, TDP1 cell noCPT inconclusive, TGFb SMAD3 inh inconclusive
Cc1ccccc1CCNC(=O)Cn1ccc2cc(S(=O)(=O)N3CCCC3)ccc21	TDP1 cell CPT 18.4µM, TDP1 cell noCPT inconclusive
Cc1sc2ncnc(N3CCC(C(=O)NNC(=O)c4ccccc4Cl)CC3)c2c1C	TDP1 cell CPT 15µM, TDP1 cell noCPT 21µM
O=C(NCCOc1ccccc1)c1ccc2c(c1)S(=O)(=O)c1cc(Cl)ccc1C2=O	TDP1 cell CPT inconclusive, TDP1 cell noCPT inconclusive
